Measurements: PubChem BioAssay AID1159580 (chemical genetic matrix, 2015)
Where “and” joins values, the source holds several entries; their conditions need not be identical. Identical values can stand only once. In all, about 5,500 compounds went through this assay and about 2,000 (36%) were called active. Another 18% or so got no clear call; they are omitted. Cut-off read from the data, not from the text of the source: active = normalized growth mostly below about 0.91 (no sharp cut-off); inconclusive = no clear call, values can overlap the other calls; inactive = mostly above about 0.92. The list shows a part of the results.

Assay: chemical genetic growth profiling, strain panel (AID 1159580);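 note: tested at 20 µM; growth read once vehicle control cultures reached saturation at 30 °C; 1 = growth at the plate median or of vehicle wells; lower values mean less growth of the strain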
Details: S. cerevisiae deletion strains, growth OD

Measured: normalized growth

CC(CCC(=O)O)[C@H]1CCC2C3CC[C@@H]4C[C@H](O)CC[C@]4(C)C3C[C@H](O)[C@@]21C (some centres not stated)
inactive: locus YAL013W, strain DEP1, hits give low values 1.01 | locus YAL021C, strain ccr4, hits give low values 1.02 | locus YAL026C, strain drs2, hits give low values 0.98 | locus YAL030W, strain snc1, hits give low values 1.01 | locus YBL061C, strain skt5, hits give low values 0.983 | locus YBR009C, strain hhf1, hits give low values 1.03 | locus YBR021W, strain FUR4, hits give low values 1.04 | locus YBR023C, strain chs3, hits give low values 0.962 | locus YBR171W, strain sec66, hits give low values 0.989 | locus YBR229C, strain ROT2, hits give low values 0.987 | locus YBR231C, strain swc5, hits give low values 1.02 | locus YBR279W, strain paf1, hits give low values 0.99 | locus YCL011C, strain gbp2, hits give low values 0.974 | locus YCL016C, strain dcc1, hits give low values 0.948 | locus YCL029C, strain bik1, hits give low values 0.977 | locus YCL069W, strain vba3, hits give low values 0.972 | locus YCR088W, strain abp1, hits give low values 0.997 | locus YDL005C, strain med2, hits give low values 0.987 | locus YDL035C, strain GPR1, hits give low values 0.998 | locus YDL040C, strain nat1, hits give low values 0.993 | locus YDL074C, strain BRE1, hits give low values 1 | locus YDL101C, strain DUN1, hits give low values 1.01 | locus YDL185W, strain tfp1, hits give low values 1.02 | locus YDL192W, strain arf1, hits give low values 1 | locus YDR001C, strain nth1, hits give low values 0.984 | locus YDR069C, strain doa4, hits give low values 1.01 | locus YDR101C, strain arx1, hits give low values 1.01 | locus YDR137W, strain rgp1, hits give low values 0.894 | locus YDR150W, strain NUM1, hits give low values 1.01 | locus YDR159W, strain sac3, hits give low values 0.963 | locus YDR162C, strain NBP2, hits give low values 0.998 | locus YDR195W, strain ref2 1.01 | locus YDR297W, strain sur2, hits give low values 1 | locus YDR318W, strain mcm21, hits give low values 0.981 | locus YDR334W, strain swr1, hits give low values 0.98 | locus YDR335W, strain msn5, hits give low values 0.982 | locus YDR388W, hits give low values 0.996 | locus YDR392W, strain spt3, hits give low values 0.884 | locus YDR502C, strain sam2, hits give low values 1.02 | locus YEL003W, strain gim4, hits give low values 1.03 | locus YEL037C, strain rad23, hits give low values 0.979 | locus YEL061C, strain CIN8 (second series), hits give low values 1.01 | locus YEL061C, strain CIN8, hits give low values 1.01 | locus YER015W, strain faa2, hits give low values 1 | locus YER016W, strain bim1, hits give low values 0.975 | locus YER110C, hits give low values 0.982 | locus YER111C, strain swi4, hits give low values 1 | locus YER155C, strain BEM2 (second series), hits give low values 1.06 | locus YER155C, strain BEM2, hits give low values 1.03 | locus YER167W, strain BCK2, hits give low values 1.01 | locus YFR010W, strain ubp6, hits give low values 1.02 | locus YGL078C, strain dbp3, hits give low values 1.02 | locus YGL086W, strain mad1, hits give low values 1.02 | locus YGL167C, strain pmr1, hits give low values 0.999 | locus YGL173C, strain kem1, hits give low values 0.992 | locus YGL227W, strain vid30, hits give low values 1.01 | locus YGL240W, strain doc1, hits give low values 1.01 | locus YGL248W, strain PDE1, hits give low values 1.03 | locus YGL253W, strain hxk2, hits give low values 0.955 | locus YGR078C, strain PAC10, hits give low values 1.08 | locus YGR135W, strain pre9, hits give low values 1.04 | locus YHR013C, strain ard1, hits give low values 0.948 | locus YHR027C, strain rpn1, hits give low values 1 | locus YHR030C, strain SLT2, hits give low values 1.01 and 1.04 | locus YHR079C, strain IRE1 (second series), hits give low values 0.981 | locus YHR079C, strain IRE1, hits give low values 1.05 | locus YHR094C, strain hxt1, hits give low values 0.991 | locus YHR129C, strain ARP1, hits give low values 1.02 | locus YHR142W, strain chs7, hits give low values 0.926 | locus YHR200W, strain rpn10, hits give low values 1.02 | locus YIL066C, strain RNR3, hits give low values 0.999 | locus YIL073C, strain SPO22, hits give low values 1.06 | locus YIL125W, strain kgd1, hits give low values 0.988 | locus YIR030C, strain dcg1, hits give low values 1.01 | locus YJL092W, strain hpr5, hits give low values 0.999 | locus YJL095W, strain BCK1 (second series), hits give low values 0.991 | locus YJL095W, strain BCK1, hits give low values 1.04 | locus YJL115W, strain asf1, hits give low values 0.986 | locus YJL129C, strain trk1, hits give low values 0.959 | locus YJL134W, strain LCB3, hits give low values 1.01 | locus YJL154C, strain vps35, hits give low values 1.01 | locus YJL164C, strain tpk1, hits give low values 1 | locus YJL166W, strain qcr8, hits give low values 1.02 | locus YJL168C, strain set2, hits give low values 0.98 | locus YJL187C, strain SWE1 (second series), hits give low values 1.04 | locus YJR043C, strain POL32, hits give low values 1.01 | locus YJR066W, strain TOR1, hits give low values 0.99 | locus YKL009W, strain mrt4, hits give low values 0.942 | locus YKL068W, hits give low values 0.989 | locus YKL085W, strain MDH1 (second series), hits give low values 0.975 | locus YKL085W, strain MDH1, hits give low values 0.975 | locus YKL160W, strain elf1, hits give low values 0.937 | locus YKR001C, strain vps1, hits give low values 1.01 | locus YKR026C, strain gcn3, hits give low values 1 | locus YKR091W, strain srl3, hits give low values 0.988 | locus YLL001W, strain dnm1, hits give low values 1.01 | locus YLL026W, hits give low values 1 | locus YLL041C, strain sdh2, hits give low values 0.994 | locus YLR027C, strain aat2, hits give low values 0.991 | locus YLR039C, strain RIC1, hits give low values 0.941 | locus YLR058C, strain SHM2, hits give low values 1.01 | locus YLR102C, strain apc9, hits give low values 0.987 | locus YLR113W, strain HOG1, hits give low values 0.951 | locus YLR221C, strain rsa3, hits give low values 1.03 | locus YLR258W, strain gsy2, hits give low values 0.963 | locus YLR262C, strain YPT6 (second series), hits give low values 0.935 | locus YLR262C, strain YPT6, hits give low values 0.925 | locus YLR268W, strain sec22, hits give low values 0.989 | locus YLR320W, strain mms22, hits give low values 0.998 | locus YLR330W, strain CHS5, hits give low values 1.01 | locus YLR342W, strain FKS1 (second series), hits give low values 0.983 | locus YLR342W, strain FKS1, hits give low values 0.987 | locus YLR357W, strain rsc2, hits give low values 1.01 | locus YLR370C, strain arc18, hits give low values 0.972 | locus YLR371W, strain rom2, hits give low values 0.985 | locus YLR384C, strain iki3, hits give low values 0.992 | locus YLR418C, strain cdc73, hits give low values 1.03 | locus YML016C, strain PPZ1, hits give low values 1.01 | locus YML032C, strain rad52, hits give low values 1.01 | locus YML120C, strain ndi1, hits give low values 1.01 | locus YML124C, strain tub3, hits give low values 1.01 | locus YMR058W, strain fet3, hits give low values 1 | locus YMR078C, strain ctf18, hits give low values 0.981 | locus YMR125W, strain sto1, hits give low values 0.995 | locus YMR129W, hits give low values 0.98 | locus YMR205C, strain PFK2, hits give low values 0.969 | locus YMR223W, strain ubp8, hits give low values 1.02 | locus YMR231W, strain pep5, hits give low values 0.99 | locus YMR307W, strain GAS1, hits give low values 1.03 | locus YNL067W, strain RPL9B, hits give low values 1.03 | locus YNL071W, strain lat1, hits give low values 0.99 | locus YNL153C, strain GIM3, hits give low values 1.03 | locus YNL183C, strain NPR1, hits give low values 1 | locus YNL209W, strain ssb2, hits give low values 0.994 | locus YNL233W, strain BNI4, hits give low values 1.03 | locus YNL248C, strain rpa49, hits give low values 0.965 | locus YNL250W, strain rad50, hits give low values 1.01 | locus YNL271C, strain bni1, hits give low values 0.974 | locus YNL298W, strain CLA4, hits give low values 0.98 | locus YNL307C, strain MCK1, hits give low values 0.993 | locus YNL322C, strain KRE1 (second series), hits give low values 1 | locus YNL322C, strain KRE1, hits give low values 1.01 | locus YNR049C, strain mso1, hits give low values 0.988 | locus YNR052C, strain pop2, hits give low values 1.03 | locus YOL006C, strain TOP1, hits give low values 1.05 | locus YOL012C, strain htz1 1.39 | locus YOL147C, strain pex11, hits give low values 1 | locus YOR001W, strain rrp6, hits give low values 1.03 | locus YOR061W, strain CKA2, hits give low values 1 | locus YOR069W, strain VPS5, hits give low values 1 | locus YOR070C, strain gyp1, hits give low values 1 | locus YOR080W, strain dia2, hits give low values 0.986 | locus YOR083W, strain WHI5, hits give low values 0.927 | locus YOR106W, strain vam3, hits give low values 0.953 | locus YOR136W, strain idh2, hits give low values 1.02 | locus YOR144C, strain elg1, hits give low values 0.987 | locus YOR184W, strain ser1, hits give low values 0.994 | locus YOR231W, strain MKK1, hits give low values 1.03 | locus YOR265W, strain rbl2, hits give low values 0.997 | locus YOR270C, strain vph1, hits give low values 0.942 | locus YOR290C, strain snf2, hits give low values 0.952 | locus YOR316C, strain cot1, hits give low values 0.995 | locus YPL051W, strain arl3, hits give low values 0.958 | locus YPL078C, strain atp4, hits give low values 0.952 | locus YPL106C, strain sse1, hits give low values 0.985 | locus YPL240C, strain hsp82, hits give low values 0.99 | locus YPL256C, strain CLN2, hits give low values 1.08 | locus YPR119W, strain clb2, hits give low values 0.992 | locus YPR141C, strain kar3, hits give low values 0.992 | locus YPR163C, strain tif3, hits give low values 1 | locus YPR167C, strain met16, hits give low values 0.996 | strain wtn01, hits give low values 1.01
